Assay results as given in PubChem BioAssay AID1159580 (chemical genetic matrix, 2015).
About 2,000 (36%) of roughly 5,500 compounds were called active. Not shown: some 18% with an inconclusive outcome. No stated cut-off is given here; in the data, active means normalized growth mostly below about 0.91 (no sharp cut-off); inconclusive means no clear call, values can overlap the other calls; inactive means mostly above about 0.92. This is one part of the list.

Assay: chemical genetic growth profiling, strain panel (AID 1159580);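 further: tested at 20 µM; growth read once vehicle control cultures reached saturation at 30 °C; 1 = growth at the plate median or of vehicle wells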
Conditions: growth OD

Measured: normalized growth

C[C@]12CCC3c4ccc(OS(=O)(=O)O)cc4CCC3C1CC[C@H]2O (stereo not given in full)
inactive: S. cerevisiae deletion strains, locus YJR043C, strain POL32, stronger effect = lower value 1 | S. cerevisiae deletion strains, locus YJR066W, strain TOR1, stronger effect = lower value 0.983 | S. cerevisiae deletion strains, locus YKL009W, strain mrt4, stronger effect = lower value 0.99 | S. cerevisiae deletion strains, locus YKL068W, stronger effect = lower value 0.995 | S. cerevisiae deletion strains, locus YKL085W, strain MDH1 (second series), stronger effect = lower value 0.987 | S. cerevisiae deletion strains, locus YKL085W, strain MDH1, stronger effect = lower value 0.987 | S. cerevisiae deletion strains, locus YKL160W, strain elf1, stronger effect = lower value 0.923 | S. cerevisiae deletion strains, locus YKL190W, strain CNB1, stronger effect = lower value 1 | S. cerevisiae deletion strains, locus YKR001C, strain vps1, stronger effect = lower value 0.994 | S. cerevisiae deletion strains, locus YKR026C, strain gcn3, stronger effect = lower value 0.988 | S. cerevisiae deletion strains, locus YKR091W, strain srl3, stronger effect = lower value 0.97 | S. cerevisiae deletion strains, locus YLL001W, strain dnm1, stronger effect = lower value 0.994 | S. cerevisiae deletion strains, locus YLL026W, stronger effect = lower value 0.967 | S. cerevisiae deletion strains, locus YLL041C, strain sdh2, stronger effect = lower value 0.978 | S. cerevisiae deletion strains, locus YLR027C, strain aat2, stronger effect = lower value 0.997 | S. cerevisiae deletion strains, locus YLR039C, strain RIC1, stronger effect = lower value 0.977 | S. cerevisiae deletion strains, locus YLR058C, strain SHM2, stronger effect = lower value 0.99 | S. cerevisiae deletion strains, locus YLR102C, strain apc9, stronger effect = lower value 0.99 | S. cerevisiae deletion strains, locus YLR113W, strain HOG1, stronger effect = lower value 0.963 | S. cerevisiae deletion strains, locus YLR221C, strain rsa3, stronger effect = lower value 1.02 | S. cerevisiae deletion strains, locus YLR258W, strain gsy2, stronger effect = lower value 0.965 | S. cerevisiae deletion strains, locus YLR262C, strain YPT6 (second series), stronger effect = lower value 0.977 | S. cerevisiae deletion strains, locus YLR262C, strain YPT6, stronger effect = lower value 0.945 | S. cerevisiae deletion strains, locus YLR268W, strain sec22, stronger effect = lower value 0.973 | S. cerevisiae deletion strains, locus YLR320W, strain mms22, stronger effect = lower value 1.02 | S. cerevisiae deletion strains, locus YLR330W, strain CHS5, stronger effect = lower value 0.987 | S. cerevisiae deletion strains, locus YLR342W, strain FKS1 (second series), stronger effect = lower value 0.988 | S. cerevisiae deletion strains, locus YLR342W, strain FKS1, stronger effect = lower value 0.987 | S. cerevisiae deletion strains, locus YLR357W, strain rsc2, stronger effect = lower value 0.955 | S. cerevisiae deletion strains, locus YLR370C, strain arc18, stronger effect = lower value 0.976 | S. cerevisiae deletion strains, locus YLR371W, strain rom2, stronger effect = lower value 0.986 | S. cerevisiae deletion strains, locus YLR384C, strain iki3, stronger effect = lower value 0.959 | S. cerevisiae deletion strains, locus YLR418C, strain cdc73, stronger effect = lower value 0.973 | S. cerevisiae deletion strains, locus YML016C, strain PPZ1, stronger effect = lower value 0.993 | S. cerevisiae deletion strains, locus YML032C, strain rad52, stronger effect = lower value 0.989 | S. cerevisiae deletion strains, locus YML120C, strain ndi1, stronger effect = lower value 0.995 | S. cerevisiae deletion strains, locus YML124C, strain tub3, stronger effect = lower value 0.988 | S. cerevisiae deletion strains, locus YMR058W, strain fet3, stronger effect = lower value 0.979 | S. cerevisiae deletion strains, locus YMR078C, strain ctf18, stronger effect = lower value 0.982 | S. cerevisiae deletion strains, locus YMR125W, strain sto1, stronger effect = lower value 0.994 | S. cerevisiae deletion strains, locus YMR129W, stronger effect = lower value 0.961 | S. cerevisiae deletion strains, locus YMR205C, strain PFK2, stronger effect = lower value 1.01 | S. cerevisiae deletion strains, locus YMR223W, strain ubp8, stronger effect = lower value 0.985 | S. cerevisiae deletion strains, locus YMR231W, strain pep5, stronger effect = lower value 0.991 | S. cerevisiae deletion strains, locus YMR263W, strain SAP30, stronger effect = lower value 1 | S. cerevisiae deletion strains, locus YMR307W, strain GAS1, stronger effect = lower value 0.928 | S. cerevisiae deletion strains, locus YNL067W, strain RPL9B, stronger effect = lower value 1.02 | S. cerevisiae deletion strains, locus YNL071W, strain lat1, stronger effect = lower value 0.988 | S. cerevisiae deletion strains, locus YNL128W, strain TEP1, stronger effect = lower value 0.982 | S. cerevisiae deletion strains, locus YNL153C, strain GIM3, stronger effect = lower value 1.03 | S. cerevisiae deletion strains, locus YNL183C, strain NPR1, stronger effect = lower value 0.913 | S. cerevisiae deletion strains, locus YNL209W, strain ssb2, stronger effect = lower value 0.979 | S. cerevisiae deletion strains, locus YNL233W, strain BNI4, stronger effect = lower value 0.998 | S. cerevisiae deletion strains, locus YNL248C, strain rpa49, stronger effect = lower value 0.914 | S. cerevisiae deletion strains, locus YNL250W, strain rad50, stronger effect = lower value 0.995 | S. cerevisiae deletion strains, locus YNL271C, strain bni1, stronger effect = lower value 0.989 | S. cerevisiae deletion strains, locus YNL298W, strain CLA4, stronger effect = lower value 0.984 | S. cerevisiae deletion strains, locus YNL307C, strain MCK1, stronger effect = lower value 0.98 | S. cerevisiae deletion strains, locus YNL322C, strain KRE1 (second series), stronger effect = lower value 0.952 | S. cerevisiae deletion strains, locus YNR049C, strain mso1, stronger effect = lower value 0.953 | S. cerevisiae deletion strains, locus YNR052C, strain pop2, stronger effect = lower value 0.982 | S. cerevisiae deletion strains, locus YOL006C, strain TOP1, stronger effect = lower value 1.05 | S. cerevisiae deletion strains, locus YOL012C, strain htz1 1.45 | S. cerevisiae deletion strains, locus YOL147C, strain pex11, stronger effect = lower value 0.984 | S. cerevisiae deletion strains, locus YOR001W, strain rrp6, stronger effect = lower value 1.01 | S. cerevisiae deletion strains, locus YOR061W, strain CKA2, stronger effect = lower value 0.986 | S. cerevisiae deletion strains, locus YOR069W, strain VPS5, stronger effect = lower value 0.988 | S. cerevisiae deletion strains, locus YOR070C, strain gyp1, stronger effect = lower value 0.991 | S. cerevisiae deletion strains, locus YOR080W, strain dia2, stronger effect = lower value 0.96 | S. cerevisiae deletion strains, locus YOR083W, strain WHI5, stronger effect = lower value 0.901 | S. cerevisiae deletion strains, locus YOR106W, strain vam3, stronger effect = lower value 0.95 | S. cerevisiae deletion strains, locus YOR136W, strain idh2, stronger effect = lower value 0.988 | S. cerevisiae deletion strains, locus YOR144C, strain elg1, stronger effect = lower value 0.987 | S. cerevisiae deletion strains, locus YOR184W, strain ser1, stronger effect = lower value 0.995 | S. cerevisiae deletion strains, locus YOR231W, strain MKK1, stronger effect = lower value 0.965 | S. cerevisiae deletion strains, locus YOR265W, strain rbl2, stronger effect = lower value 0.978 | S. cerevisiae deletion strains, locus YOR270C, strain vph1, stronger effect = lower value 0.97 | S. cerevisiae deletion strains, locus YOR290C, strain snf2, stronger effect = lower value 0.951 | S. cerevisiae deletion strains, locus YOR316C, strain cot1, stronger effect = lower value 0.989 | S. cerevisiae deletion strains, locus YPL051W, strain arl3, stronger effect = lower value 0.973 | S. cerevisiae deletion strains, locus YPL078C, strain atp4, stronger effect = lower value 0.97 | S. cerevisiae deletion strains, locus YPL106C, strain sse1, stronger effect = lower value 0.955 | S. cerevisiae deletion strains, locus YPL240C, strain hsp82, stronger effect = lower value 0.984 | S. cerevisiae deletion strains, locus YPL256C, strain CLN2, stronger effect = lower value 0.981 | S. cerevisiae deletion strains, locus YPR119W, strain clb2, stronger effect = lower value 0.988 | S. cerevisiae deletion strains, locus YPR141C, strain kar3, stronger effect = lower value 0.984 | S. cerevisiae deletion strains, locus YPR163C, strain tif3, stronger effect = lower value 0.984 | S. cerevisiae deletion strains, locus YPR167C, strain met16, stronger effect = lower value 0.988 | S. cerevisiae deletion strains, strain wtn01, stronger effect = lower value 0.975 | S. cerevisiae strains, strain wild type, stronger effect = lower value 0.999
